The values below come from PubChem BioAssay AID624167 (Sanford-Burnham Center for Chemical Genomics, 2012).

A short description of the assay: Peg3 promoter luciferase inhibitors, potency, dose response, cell-based, HeLa, CREF/GAPDH counter-screen panel (AID 624167). The settings on record: CREF/GAPDH counter-screens; run 2, dose range 1, at 100 µM (top of the series).
Turning to `O=C1C=CC(=O)N1c1ccc(-c2nc3ccccc3o2)cc1`, the inhibition turned out to be 90.3%.

Take `CCCCCCCNC(=O)C1(CC2CC(c3cccc(Br)c3)=NO2)CCNCC1` (stereo not drawn): the inhibition came out at 99.3%.

With `Cc1ccc(NC(=S)NC(=O)c2ccc(F)cc2)cc1S(=O)(=O)Nc1ccccc1Cl`, the inhibition was found to be 55.6%.

As to `CN(C)CC1CCC/C(=C\c2ccc(OC(=O)c3ccc(Cl)cc3)cc2)C1=O` (stereo not drawn), the inhibition worked out at 84.9%.

For `CCc1ccc(/C=C2\SC(=S)N(CCCC(=O)Nc3cc(C)on3)C2=O)cc1`, the inhibition was 84.8%.

For the molecule `O=C(c1ccco1)N1CCN(C(c2ccccc2Cl)c2nnnn2Cc2cccs2)CC1` (stereo not drawn), the inhibition amounted to 72.3%.

Turning to `COc1ccc(-n2c(O)c(/C=N/Nc3nc(C)cc(C)n3)c3ccccc3c2=O)cc1OC`, the inhibition was -21.1%.

For `CN(C)S(=O)(=O)c1ccc(-c2csc(N/N=C/c3ccc(O)cc3)n2)cc1`, the inhibition worked out at 91.1%.

With `O=[N+]([O-])c1nn(-c2ccc3c(c2)OCCO3)n(O)c1=Nc1ccc(Cl)cc1`, the inhibition came to 80.8%.

Turning to `Nc1nonc1-n1nnc(C(=O)N/N=C/c2cc(Br)ccc2O)c1CNc1ccccc1`, the inhibition was found to be 66.5%.

Turning to `O=c1cnnc(N/N=C/c2ccccn2)[nH]1`, the inhibition stood at 9.22%.

Regarding `CCCC(=O)NC(c1ccc(N(C)C)cc1)c1ccc2cccnc2c1O` (stereo not drawn), the inhibition amounted to 27.1%.

For `O=C(CCn1cnc(-c2ccccc2)c1-c1ccccc1)N/N=C/c1ccccc1O`, the inhibition was found to be 55.9%.

Consider `NC(C(=O)O)C1ON=C(Cl)C1O` (stereo not drawn), for which the inhibition is 70.1%.

Turning to `COc1ccc(C(NC(=O)C(C)C)c2ccc3cccnc3c2O)cc1` (stereo not drawn), the inhibition stood at 40.9%.

On to `CCCCC(=O)NC(c1ccccc1OC)c1ccc2cccnc2c1O` (stereo not drawn), for which the inhibition came to 50.9%.

Turning to `C=C1CC2(OC1=O)c1ccccc1CCc1ccccc12`, the inhibition was 99.7%.

In the case of `CC(=O)NC(c1ccc(Cl)cc1Cl)c1ccc2cccnc2c1O` (stereo not drawn), the inhibition worked out at 61.7%.

In the case of `CCc1ccc(/C=C2\SC(=S)N(CCCC(=O)Nc3ccccn3)C2=O)cc1`, the inhibition amounted to 25.6%.

For `COc1ccc(N(C(=O)CCl)C(C(=O)NC2CCCCC2)c2cccnc2)cc1` (stereo not drawn), the inhibition was found to be 82.8%.

On to `CCC(c1ccc(O)c(O)c1)C(CC)c1ccc(O)c(O)c1` (stereo not drawn), for which the inhibition was 99.5%.

With `COC(=O)C1C=CC(OC2OC(COC(C)=O)C(OC(C)=O)C(OC(C)=O)C2OC(C)=O)n2c(=O)n(-c3ccccc3)c(=O)n21` (stereo not drawn), the inhibition amounted to 84.2%.

For the molecule `O=C(NNC(=O)c1cccnc1SCc1cccc([N+](=O)[O-])c1)c1ccccn1`, the inhibition was -38.1%.

As for `C/C(=N\NC(=O)c1cc(C2CC2)nc2ccccc12)c1ccc(O)cc1O`, the inhibition is -6.29%.

Turning to `CCCC(=O)NC(c1ccc(Cl)cc1)c1ccc2cccnc2c1O` (stereo not drawn), the inhibition turned out to be 70.1%.

`CCN(CC)S(=O)(=O)c1cccc(C(=O)N/N=C(\C)c2ccc(O)cc2O)c1`: the inhibition was -50.5%.

For `O=C(Nc1ccccc1C(=O)Nc1nnc(C(F)(F)F)s1)c1ccccc1`, the inhibition is 60.9%.

`Cc1cc(C(=O)Nc2cccc(C(=O)O)c2)oc1C`: the inhibition amounted to 92.8%.

For `COc1cccc2c1C(=O)c1c(O)c3c(c(O)c1C2=O)CC(O)(C(C)=NNC(=O)c1ccc(Cl)c(Cl)c1)CC3OC1CC(N)C(O)C(C)O1` (stereo not drawn), the inhibition is 99.4%.

`COc1ccc(Nc2ncnc3ccc(Br)cc23)c(OC)c1`: the inhibition was determined as 93.7%.

On to `CN1CCC2(CC1)N=C(c1ccc(F)cc1)C(=S)N2C(=O)c1ccc(C(C)(C)C)cc1`, for which the inhibition was found to be 97.8%.

`O=C(CCSc1nc2ccccc2s1)N/N=C/c1c(O)ccc2ccccc12`: the inhibition was 0.467%.

In the case of `CCCC(=O)NC(c1ccccc1)c1ccc2cccnc2c1O` (stereo not drawn), the inhibition worked out at 39.4%.
